PTEN del growth – suppresses growth of cells with PTEN deletion. HCT116 PTEN-null viability, CellTiter-Glo, 60 h; active compounds read low. viability, % at 10 µM. AID 827. hit rate 1.2% among 140,000;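 active = viability at or below a set limit, 4 SD under the median of all tested compounds, cut at about 3.7% in these data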;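 also: PTEN knockout HCT116 line with beta catenin targeted HCT116 as companion control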
ROMK mod – human ROMK K+ channel modulation, primary screen. Tet-inducible ROMK, thallium flux fluorescence; actives lie on both sides. P48048. B-score at 10 µM. hit rate 2% among 130,000. AID 1918;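 active = signal ratio slope over the read window, or its plate-corrected B-score, at least 3 SD from the plate mean, either direction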;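 also: B-score of the F/F0 ratio slope over 7 to 12 s after thallium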
p97 inhibitor – inhibitors of human p97 ATPase; recombinant p97 ATPase, Kinase-Glo ATP luminescence, 3 h; inhibition, % at 8 µM; hit rate 0.42% among 220,000; AID 1481; in the data active = inhibition above about 15%;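 also: 0% = DMSO vehicle and 100% = wells lacking enzyme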
HCT116 bCat-KO – beta-catenin-lacking colon tumor cell growth suppression; HCT116 beta-catenin knockout viability, CellTiter-Glo, 60 h; active compounds read low; viability, % at 10 µM; hit rate 1.5% among 140,000; AID 818;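 active = viability at or under a set limit, the compound median less 4 SD, cut at about 6% in these data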;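 also: 0% = Hyamine 1622 control at 20 µM and 100% = untreated cell control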
Lmaj promast – Leishmania major promastigote growth inhibition. Leishmania major promastigotes, resazurin fluorescence viability. inhibition, % at 10 µM. hit rate 9% among 200,000. AID 1063; in the data active = inhibition above about 50%;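 also: promastigotes grown with compound for 44 hours at 28 °C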
Insulin prom inh – TRM-6 insulin promoter activity inhibition. inhibition, % at 2 µM. hit rate 0.9% among 130,000. AID 1273. TRM-6 cells (human fetal islet line), insulin promoter-eGFP reporter, imaging; reporter expression induced with tamoxifen;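 active = inhibition above the mean plus 3 SD, with well images judged a real hit on visual review, cut at about 60% in these data, passing the limit was not always enough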
* = called active by the depositor; . = no result shown. A selection: hits, their analogues and other compounds. The true share with any hit is near 10%.

SMILES	PTEN del growth	ROMK mod	p97 inhibitor	HCT116 bCat-KO	Lmaj promast	Insulin prom inh
COc1ccc(NC(=O)c2ccc(C(=O)c3ccccc3)o2)cc1	82	.	2	85	-1	90*
c1cncc(-c2nnc(C3CCCCC3)o2)c1	98	.	3	96	-8	.
CC(C)c1onc(C(=O)N2CCC(C(N)=O)CC2)c1[N+](=O)[O-]	.	-0.035	6	.	.	.
Nc1ccc(C(=O)N/N=C\c2cc(N=Nc3cccc4ccccc34)ccc2O)cc1	6	.	3	7	99*	0
CCN1/C(=C/C(=O)c2ccco2)Sc2ccccc21	76	-2.2	-5	75	19	.
c1ccc(Nc2c3c(nc4ccccc24)CCC3)cc1	.	-1.3	1	.	76*	.
Fc1ccc(COc2cccc3cccnc23)cc1	.	0.16	1	.	-4	.
COc1ccc(CN2CCN(C(=O)CC(C)C)CC2)c2ccccc12	80	.	-4	87	4	75*
Cc1ccc(-c2nn(-c3cccc(F)c3)cc2CNCc2cccnc2)o1	.	0.94	-1	.	10	.
N#Cc1c(Oc2ccc3ccccc3c2)sc(C(=O)c2ccccc2)c1N	14	.	1	16	44	56
N#C/C(=C\c1cc(Cl)ccc1O)C(=O)NC1CCCCC1	82	-0.77	3	84	9	.
O=C(Cn1nc([N+](=O)[O-])nc1Br)NC(c1ccccc1)c1ccccc1	65	.	6	65	79*	.
CCc1ccc(NC(=O)c2ccccc2SC)cc1	.	-0.49	1	.	13	.
COC(=O)C1=C(N)c2c(F)cccc2C1(C#N)c1ccc(F)cc1 (centres undefined)	78	0.015	0	85	51*	50
Cc1cccc(C)c1NC(=O)COC(=O)C1CC(=O)N(Cc2ccccc2)C1 (centres undefined)	.	0.85	5	.	-5	.
Cc1ccc(CNc2ccc3c(c2)ncn3C)cc1	80	.	4	94	60*	-14
O=[N+]([O-])c1nn(-c2ccccc2)n(O)c1=NCc1ccc2c(c1)OCO2	93	-0.95	-5	101	16	.
COc1ccc(Nc2ccc(N3C(=O)CCCC3=O)cc2[N+](=O)[O-])cc1OC	96	0.016	6	83	88*	40
Cn1c(SCCS(=O)(=O)c2ccc(Cl)cc2)nnc1-c1ccccc1	92	0.077	-3	82	100*	-11
COc1cc(CN2CCN(c3ccccc3C)CC2)cc([N+](=O)[O-])c1O	92	-0.066	-2	95	7	52
CCc1cccc(CC)c1-n1c(SCn2nnc3ccccc3c2=O)nnc1-c1cccnc1	58	-0.0057	-1	58	67*	.
CCC(C(=O)Nc1cccc(C(=O)O)c1C)c1ccccc1 (centres undefined)	.	0.27	2	.	5	-12
O=[N+]([O-])c1ccc(O)c(/C=N/NC(=S)Nc2ccc(Cl)cc2Cl)c1	.	2.9*	9	.	.	.
O=C(N/N=C/C1C(c2ccccc2)C1(Cl)Cl)c1cccc(Cl)c1 (centres undefined)	60	.	-7	55	1	.
Cc1ccc([N+](=O)[O-])cc1NCC(=O)NN	.	0.61	3	.	-6	.
SMILES	PTEN del growth	ROMK mod	p97 inhibitor	HCT116 bCat-KO	Lmaj promast	Insulin prom inh
CN(C)/C=C(\C=O)c1ccc(Cl)cc1Cl	.	0.33	-1	.	-1	.
CC(=O)Oc1ccccc1N(C(C)=O)S(=O)(=O)c1ccc2ccccc2c1	.	2.7	4	.	7	33
Cc1ccc(NC(=S)N2CCn3cccc3C2c2cccnc2)cc1 (centres undefined)	94	.	6	92	81*	.
Cc1ccc(OC/C(=N\O)C(C)(C)C)c([N+](=O)[O-])c1	.	-0.83	-3	.	2	27
Cc1ccc2c(c1)c1c(n2CC(O)CNC(CO)(CO)CO)CCCC1 (centres undefined)	84	.	-1	86	-2	.
O=C(Cn1cnc2c(nnn2Cc2ccc(F)cc2)c1=O)NCc1ccco1	97	0.013	-1	97	-8	24
Oc1ccc(-c2cn3c(n2)SCC3)cc1O	10	0.35	13	13	98*	25
Cc1ccc2nc(Cl)c(CN(C(=O)c3cnccn3)C3CCCCC3)cc2c1	55	.	2	61	53*	-58
CCn1c(NC(=O)c2ccc(C)cc2)c2ccccc2nc1=O	106	.	4	98	77*	9
O=C(O)CC1(CC(=O)Nc2ccccc2N2CCOCC2)CCCC1	.	.	6	.	.	.
Cc1nn(C)c(C)c1/C=N/NC(=O)c1csc2ccccc12	82	.	-3	91	-3	-11
CCOC(=O)c1ccc(NC(=S)N(CCCN(CC)CC)Cc2ccco2)cc1	105	0.11	-4	84	100*	-62
CCN1C(=O)/C(=C2\SC(=S)N(NC(=O)c3ccccc3O)C2=O)c2ccccc21	.	.	-4	.	.	.
CCOC(=O)C1(CCOc2ccccc2)CCN(Cc2cccc3nonc23)CC1	.	-1.4	2	.	87*	17
Cc1cccc(C)c1NC(=S)Nc1ccc(Cl)c(Cl)c1	.	0.079	3	.	55*	.
O=C(COc1ccccc1-c1ccccc1)N/N=C/c1cccc2ccccc12	4	0.47	-5	4.3*	-1	-150
Cc1nnc(SCC(=O)c2ccc(C(C)C)cc2)s1	.	-0.74	1	.	-4	.
C/C(=N/NC(=O)c1cccs1)c1ccc(NC(=O)COc2ccc(Cl)cc2Cl)cc1	2.0*	0.61	3	4.3*	-3	.
Cc1ccc(C)c(OCCn2cc(/C=C(\C#N)C(=O)NCc3ccco3)c3ccccc32)c1	91	.	-7	83	65*	-4
O=C(Nc1ccc(OC(F)(F)F)cc1)c1[nH]ncc1[N+](=O)[O-]	.	-0.95	4	.	-1	-43
CCOc1cc(/C=N/NC(=O)c2cccnc2)ccc1OCC(=O)N1CCOCC1	90	.	5	99	-4	.
Cc1ccc(Cl)cc1NC(=S)N(CCCN1CCN(C)CC1)Cc1cccs1	.	0.3	1	.	54*	.
COc1ccc(CCNC(=S)NC2CCN(Cc3ccccc3)CC2)cc1	.	-0.025	1	.	74*	19
COc1ccc(/C=C2\N=C(c3ccccc3)NNC2=O)cc1	.	.	1	.	.	.
OCCC1CN(Cc2cccc3c2OCO3)CCN1C1CCCC1 (centres undefined)	.	0.27	0	.	32	-17
COc1ccc(NC(=O)CNc2ccc(C#N)cc2)cc1	.	-0.57	4	.	5	.
CN(C)S(=O)(=O)c1cc(NC(=O)CSc2nn(-c3ccc(Cl)cc3)c(=S)s2)ccc1Cl	7	0.27	1	7	93*	-23
CCN(CC)C(=O)CSc1nc(O)c(Cc2ccccc2)c(=O)n1-c1ccccc1C	.	.	5	.	.	.
CN1CCN(c2nc(-c3ccco3)cc(C(F)(F)F)n2)CC1	95	.	-3	97	2	-262
